Shown are actives, neighbours in structure and some others; about 7.3% of the full set was active somewhere.
ELG1 genotox – inducers of genotoxicity in HEK293T ELG1-luciferase cells. AID 504466. hit rate 1.3% among 330,000. HEK293T ELG1-luciferase reporter, luminescence, 16 h. Potency, µM (series often up to 46 µM), for the others: at the highest dose activity change, positive = activation, usual class: activators; note: % of control where 0% means no effect; nearly all actives have a fitted effect of over 60% in size
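Reporter readout depends on ELG1 protein level, which increases with genetic stress. After 16 hr compound exposure at 37 °C, luciferase activity was quantified using ONE-Glo.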
NPC1 promoter act – NPC1 promoter activation; Huh7 NPC1 promoter luciferase reporter, 24 h; Potency, µM (top dose mostly 9.22 µM), without a hit: at the top dose activation, actives largely listed as activators; hit rate 2.4% among 320,000; AID 485313; note: % of control where 0% means no effect; nearly all actives have a fitted effect of over 60% in size
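Quantitative HTS used a cell-based reporter: Huh7 cells stably bearing the NPC1 promoter upstream of luciferase were treated with compounds for 24 h, and promoter activation was read as luminescence.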
p53 reactivator – mutant p53 re-activation in reporter cells. Potency, µM (titrated, usually from 92.2 µM), without a hit: top-dose activity change, positive = activation, most hits filed as activators. hit rate 0.063% among 320,000. H1299 p53-A138V BP100-luciferase reporter, luminescence, 24 h. AID 504706; note: % of control where 0% means no effect; nearly all actives have a fitted effect of over 45% in size
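p53-null H1299 cells stably carrying temperature-sensitive p53-A138V and a BP100-luciferase reporter were pinned with compounds (4-point, 1:5 series) and held 24 hrs at 37 deg C. Luminescence was read 10 min after detection reagent.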
SMN2 splice up – enhancers of SMN2 splice variant expression; HEK293 SMN2-luciferase splicing reporter, luminescence, 30-36 h; Potency, µM (series often up to 46.1 µM), without a hit: top-dose activity change, positive = activation, usual class: activators; hit rate 2.8% among 210,000; note: % of control where 0% means no effect; nearly all actives have a fitted effect of over 55% in size
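qHTS luciferase splicing reporter: luminescence rises when SMN2 exon 7 is included in transfected HEK293 cells. Compound exposure lasted 30-36 h at 37C, with 4.5 mM final sodium butyrate as control, followed by a ONE-Glo read.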
Rab9 promoter act – Rab9 promoter activation | Huh7 Rab9 promoter-luciferase reporter, luminescence, 24 h | Potency, µM (top dose mostly 9.22 µM), for the others: at the highest dose activation, negative = inhibition, most hits filed as activators | hit rate 2.8% among 320,000; note: % of control where 0% means no effect; nearly all actives have a fitted effect of over 60% in size
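Steps: seed 1500 Huh7 Rab9-luc cells per well, rest 2 h at 37 °C; add compound in DMSO; incubate 24 h; add luciferase reagent, 10 min ambient; read luminescence.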
FLuc counter – counter-screen for miR-21 project: firefly luciferase inhibitors or activators; P08659; hit rate 6.9% among 360,000; AID 588342; purified FLuc, Km substrates, luminescence inhibition; Potency, µM (doses to about 57.5 µM), for the others: top-dose activity change, negative = inhibition, most hits filed as inhibitors;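 note: plate controls were vehicle for no effect and reference inhibitor for full effect; nearly all actives have a fitted effect of over 55% in size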
Target sequence (P08659 whole entry, looked up): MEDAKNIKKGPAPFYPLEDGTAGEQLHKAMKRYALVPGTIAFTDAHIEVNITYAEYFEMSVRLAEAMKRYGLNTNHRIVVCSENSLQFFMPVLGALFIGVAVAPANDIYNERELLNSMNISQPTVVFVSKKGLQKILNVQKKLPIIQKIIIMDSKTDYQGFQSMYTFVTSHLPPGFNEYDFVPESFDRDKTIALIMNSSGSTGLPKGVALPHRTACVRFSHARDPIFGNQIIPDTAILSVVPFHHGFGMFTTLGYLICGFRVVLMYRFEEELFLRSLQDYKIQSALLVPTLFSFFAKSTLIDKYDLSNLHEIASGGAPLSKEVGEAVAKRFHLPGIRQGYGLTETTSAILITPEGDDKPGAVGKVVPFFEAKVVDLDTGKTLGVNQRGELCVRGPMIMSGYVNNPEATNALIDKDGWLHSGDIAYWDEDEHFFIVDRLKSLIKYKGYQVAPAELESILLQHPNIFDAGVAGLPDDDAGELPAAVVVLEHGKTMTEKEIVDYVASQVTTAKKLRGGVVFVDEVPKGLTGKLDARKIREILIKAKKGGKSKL
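Purified P. pyralis luciferase, 10 nM final, with Km-level 10 uM D-luciferin and 10 uM ATP in 50 mM Tris acetate pH 7.5, 10 mM Mg acetate, 0.01% Tween-20, 0.05% BSA; 6-point qHTS titration about 60 µM downward; luminescence read.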
* marks the source's active call; other numbers are inactive results; ? = inconclusive; / = not tested or not shown; [ ] = remark or other dose. Calls come from the whole dose curve; as a rule, active = well fitted curve in the direction sought with a large enough effect; inconclusive = small, poorly fitted or top-dose-only effect, or another doubt; inactive = no such curve, though single readings can be large; an effect the other way counts as inactive or inconclusive. Potency is the fitted concentration of half-maximal effect.

SMILES	ELG1 genotox	NPC1 promoter act	p53 reactivator	SMN2 splice up	Rab9 promoter act	FLuc counter
CS(=O)(=O)Nc1ccc(C(=O)Nc2ccccc2Cl)cc1	0%	-5%	5%	19%	-1%	1%
CC1CCN(S(=O)(=O)c2ccc3c(c2)CCN3C(=O)Nc2ccccc2Br)CC1	/	/	/	9%	/	3%
C=CCSc1nc2c(cnn2-c2ccccc2)c(=O)n1N	?	1.4µM*	2%	/	1.4µM*	8.5µM*
CC(=O)c1sc(NC(=O)c2cnc(Cl)c(Cl)c2)nc1C	?	3%	?	/	-4%	?
CCCCC(CC)CNC(=O)c1ccc2c(=O)n(Cc3ccc(OC)cc3)c(=O)[nH]c2c1 (stereo unspecified)	/	/	/	3%	/	2%
O=c1c2ccccc2nnn1COc1cccc2ccccc12	13%	?	19%	18%	4µM*	17µM*
COc1cc(/C=C/c2ccccc2)oc(=O)c1	/	/	/	8.9µM*	/	/
Cn1cc(Cl)c(/C(N)=N/OC(=O)c2ccccc2C(F)(F)F)n1	21µM*	3.5µM*	?	/	4.5µM*	12µM*
CCC/C(C)=C/c1ccc(CC)cn1	0%	1%	-1%	/	0%	9.5µM*
COc1ccccc1CNC(=O)C(=O)NCC(c1ccc2c(c1)OCO2)N1CCOCC1 (stereo unspecified)	/	/	/	/	/	-1%
COC(=O)[C@@H]1C[C@H]2CC[C@H](O)C[C@H]2N1Cc1ccc(N2CCOCC2)cc1	/	/	/	-3%	/	/
Cc1ccc2nc(-c3cccc(NC(=O)c4ccc5c(c4)OCCO5)c3)oc2c1	12%	11%	?	-13%	5%	9.5µM*
O=C(C#Cc1ccccc1)Nc1ccccc1F	17%	?	-24%	/	?	1.9µM*
Cc1nc([N+](=O)[O-])c(C(=O)OCc2ccc(C#N)cc2)n1C	-1%	-2%	24%	16%	6%	0%
CC1CC1C(=O)OCc1cc(=O)n2cc(Br)ccc2n1 (stereo unspecified)	?	2.5µM*	?	13%	3.5µM*	9.5µM*
CCOc1ccc(C(=O)Nc2ccc(Cl)cn2)cc1Cl	?	2.5µM*	7%	?	2.5µM*	4.8µM*
COc1ccc(C)cc1NS(=O)(=O)c1ccc2c(c1)CCCN2C(C)=O	/	/	/	/	/	5%
Cc1csc(NC(=O)C2COc3ccccc3O2)n1 (stereo unspecified)	0.52µM*	?	2%	?	0.45µM*	1.2µM*
CC(C)(C)c1ccc(C(=O)Nc2ccccc2Cl)cc1	0%	0.79µM*	?	/	0.71µM*	1.9µM*
COc1ccc(OCc2cc(C(=O)N3CCCCCCC3)no2)c(Cl)c1	?	24%	-8%	/	23%	?
Fc1ccc(Cc2cn3cc(-c4ccccc4)nc3s2)cc1	/	/	/	2µM*	/	0.11µM*
Cc1ccc2c(c1)-n1c(nc3ccccc3c1=O)C(Cc1ccc(O)cc1)NC2=O (stereo unspecified)	-3%	/	5%	/	/	/
Fc1cccc2sc(N3CCOCC3)nc12	14%	13%	?	?	21%	?
Cc1nc(NCc2ccco2)c2c3c(sc2n1)CCC3	1%	-14%	-4%	22µM*	14%	2%
COc1ccc(-c2nc(CSCC(=O)NCc3ccc4c(c3)OCO4)c(C)o2)cc1	-6%	-1%	-5%	-17%	1%	27µM*
SMILES	ELG1 genotox	NPC1 promoter act	p53 reactivator	SMN2 splice up	Rab9 promoter act	FLuc counter
Cc1cc(C(=O)OCC(=O)Nc2cc(S(=O)(=O)N(C)C)ccc2C)c2ccccc2n1	-6%	-1%	-5%	9%	-5%	-1%
Cc1cc(C)cc(C(=O)NC(=S)Nc2ccc3c(c2)OCCO3)c1	?	?	?	/	?	6.7µM*
O=C(Nc1nc(-c2ccco2)cs1)c1ccccc1	?	?	?	7%	?	11µM*
O=C(NCc1cn2ccccc2n1)c1ccco1	23%	7%	-2%	15%	3%	-5%
O=C(N/N=C/c1ccccc1OC(=O)c1ccc2c(c1)OCO2)c1ccccc1	?	0%	?	/	-7%	?
Cc1cc2cc3c(cc2nc1SCc1ccc(C(=O)O)cc1)OCCO3	0%	2%	6%	5%	-3%	19µM*
O=c1cc(O)c2sc3nc(-c4ccccc4)cc(C(F)(F)F)c3c2[nH]1	0%	3%	-2%	-31%	8%	-6%
COc1cccc(-n2c(N)c(-c3nc4ccccc4[nH]3)sc2=S)c1	-11%	10%	9%	-17%	0%	?
COc1ccc(C(=O)COC(=O)CCN2C(=O)C3C4CCC(C4)C3C2=O)cc1 (stereo unspecified)	-19%	0%	-3%	-31%	-3%	?
c1ccc(CCNc2nc(-c3ccccn3)cs2)cc1	?	3.5µM*	?	?	2µM*	6.7µM*
COc1ccc(Oc2nc3c(c(=O)n(Cc4ccccc4Cl)c(=O)n3C)n2C)cc1	/	/	/	1%	/	0%
O=C(NNC(=O)C12CC3CC(CC(C3)C1)C2)c1ccccc1O	1%	-11%	-7%	/	-28%	15µM*
Nc1nn(-c2cccc(F)n2)cc1-c1ccccc1	2.9µM*	2µM*	?	14µM*	0.63µM*	3µM*
CCOc1cccc(/C=C/C(=O)O)c1	0%	-1%	1%	-51%	0%	-4%
N#C/C(=C\c1ccc(N2CCOCC2)o1)c1ccccc1	?	?	-14%	13µM*	?	2.1µM*
Cc1ccccc1CSc1nc(-c2cccc(F)c2)nc2c1Cc1c(CO)cnc(C)c1O2	/	/	/	/	/	-1%
O=C(c1ccco1)N1CCC[C@@]2(CCN(Cc3ccccc3)C2)C1	/	/	/	-4%	/	/
CN(C)/C=N/c1nc(-c2ccc3c(c2)OCO3)cs1	?	4µM*	4%	14µM*	3.5µM*	17µM*
COc1ccc(-n2nc3cc(C)c(NC(=O)C(C)C)cc3n2)cc1	?	0.32µM*	?	2.8µM*	0.32µM*	0.21µM*
COc1ccc2c(CC(=O)Nc3ccc(C)cc3)coc2c1	/	/	/	14%	/	-13%
Cc1c(C(=O)Nc2ccccn2)oc2ccccc12	?	?	?	25µM*	?	4.3µM*

Bioassay records: PubChem, National Center for Advancing Translational Sciences (NCATS)
